Measurements: the supplement of paper PMC13380429

System: Vero E6 infected with SARS-CoV-2
Test: inhibition of SARS-CoV-2 cytopathic effect; higher = more antiviral protection, active = above 15
Conditions: 48 h

Measured: inhibition of SARS-CoV-2 cytopathic effect

Cc1n[nH]c2ccc(-c3cncc(OC[C@@H](N)Cc4ccccc4)c3)cc12
inactive: 1 nM 1.18% | 8.33 nM 0.14% | 100 nM 4.58% | 833.33 nM 4.63% | 10000 nM -13.2%

C[C@@H](N[C@H]1CCCC[C@@H]1NC(=O)c1ccc(Cl)cc1)c1cccc2ccccc12 [Calhex-231]
inactive: 1 nM -0.12% | 8.33 nM -0.88% | 100 nM 1.31% | 833.33 nM 5.65% | 10000 nM -1.86%

C[C@H]1COC2=C1C(=O)C(=O)c1c2ccc2c1CCCC2(C)C [cryptotanshinone]
inactive: 1 nM 1.45% | 8.33 nM 0.55% | 100 nM 2.85% | 833.33 nM -1.89% | 10000 nM -2.92%

O=C(O)c1cc(O)c2c3nc4ccccc4oc-3cc(=O)c2n1 [pirenoxine]
inactive: 1 nM 0.17% | 8.33 nM 3.09% | 100 nM 2.36% | 833.33 nM -0.17% | 10000 nM 3.17%

CCn1c(O)nnc1-c1ccc(Cl)cc1 [5-(4chlorophenyl)-4-ethyl-2,4-dihydro-3H-1,2,4-triazol-3-one]
inactive: 1 nM -1.14% | 8.33 nM -2.31% | 100 nM -1.83% | 833.33 nM 0.79% | 10000 nM 0.03%

CN1C(=O)N(c2cc(Cl)cc(Cl)c2)C(=O)[C@]12CN(Cc1cc(C(=O)O)cs1)C[C@H]2c1ccc(C#N)cc1
inactive: 1 nM -1.94% | 8.33 nM 0.44% | 100 nM 1.44% | 833.33 nM 0.49% | 10000 nM -0.22%

COC(=O)c1ccc(O)cc1 [methylparaben]
inactive: 1 nM -0.45% | 8.33 nM 0.03% | 100 nM 2.76% | 833.33 nM 1.99% | 10000 nM 2.64%
